The supplement of paper PMC13094657
± gives the standard deviation of the averaged measurements.

What follows are molecules tested on MDA-MB-231 (assay: kynurenine production, fold change vs DMSO IFNg/TNF control; higher = more kynurenine produced (less inhibition)). Conditions: pre-treatment time: 18 h then 24 h IFNg/TNF.
Procedure, shortened: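 In 96-well plates, MDA-MB-231 cells (7 × 10^4/well) were given 24 h to settle, pre-treated for 18 h with each natural product in 0.1% DMSO, and stimulated for 24 h with IFNγ (1 U/ml) and TNF (6.25 ng/ml) at 37°C. Supernatants were processed with trichloroacetic acid and p-dimethylaminobenzaldehyde and read at 492 nm against 0–100 μM standards. In the first screening round, kynurenine production, as fold change over same-plate cytokine-stimulated vehicle wells, was averaged over duplicate plates.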

Structure (SMILES)	kynurenine production
C=C[C@H]1[C@H](O[C@@H]2O[C@H](CO)[C@@H](O)[C@H](O)[C@H]2O)OC=C2C(=O)OCC[C@]21O [Swertiamarin] (compound dose: 10 uM)	0.912 ± 0.14
C=C(C)C1CC=C(C)[C@@H](O)C1 (single isomer, unassigned; (-)) [(-)-carveol (mixed)] (compound dose: 10 uM)	1.02 ± 0.019
C[C@H](CC[C@@H](O)C(C)(C)O)[C@H]1CC[C@@]2(C)[C@@H]3CC=C4[C@@H](CC[C@H](O)C4(C)C)[C@]3(C)[C@H](O)C[C@]12C [Mogrol] (compound dose: 10 uM)	0.905 ± 0.15
COC(=O)C1=CC[C@@]23CC[C@@H]([C@@](C)(/C=C/C=C(\C)C(=O)O)OC2=O)[C@@]3(OC(C)=O)CC1 [Pseudolaric Acid B] (compound dose: 10 uM)	0.62 ± 0.24
C=C(CCC=C(C)C)[C@H]1CC[C@]2(C)[C@@H]1[C@H](O)C[C@@H]1[C@@]3(C)CC[C@H](O)C(C)(C)[C@@H]3[C@@H](O[C@@H]3O[C@H](CO)[C@@H](O)[C@H](O)[C@H]3O)C[C@]12C [Ginsenoside Rk3] (compound dose: 10 uM)	0.81 ± 0.11
COC(=O)C1=CO[C@@H](O[C@@H]2O[C@H](CO)[C@@H](O)[C@H](O)[C@H]2O)[C@@H]2[C@@]3(C)O[C@H]3[C@@H](O)[C@]12O [Sesamoside] (compound dose: 10 uM)	0.928 ± 0.12
C=C1CC[C@H]2C(=C)CC[C@H]3C(=C)C(=O)O[C@@H]3[C@@H]12 [Dehydrocostus Lactone] (compound dose: 10 uM)	0.398 ± 0.079
